Eight sequences from publication PMC8384837, “Expanding the binding specificity for RNA recognition by a PUF domain” can be followed below.

Holding throughout (assay): yeast three-hybrid, YBZ-1, SC-Leu-His + 0.5 mM 3-AT, 4 days
Holding throughout (conditions): tags: N-Gal4 AD-HA kept; label: inside an RPR1-promoter hybrid RNA with tandem MS2 sites; ssRNA

Experiment [1] addresses PUM1 PUF domain R5-GRY (Homo sapiens, UniProt Q14671 828-1176, C1007G;Q1011Y). A digest of the protocol: (§1)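 Each repeat of the Pumilio-1 PUF domain was randomized at its three base-contacting residues, and these libraries were co-expressed from a centromeric plasmid with matching RNA elements in strain YBZ-1. After four days on SC-Leu (input) or SC-Leu-His + 0.5 mM 3-AT (selection), the repeat regions were PCR-amplified and Illumina-sequenced. The interaction score compares variant frequency between input and selection as a log change, computed in log2 with a pseudocount of 1 for absent variants.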

The target in experiment [2] is PUM1 PUF domain R5-SKC (Homo sapiens, UniProt Q14671 828-1176, C1007S;R1008K;Q1011C). A digest of the protocol: as §1
Experiment [3] addresses PUM1 PUF domain R5-FRK (Homo sapiens, UniProt Q14671 828-1176, C1007F;Q1011K). A digest of the protocol: as §1
Experiment [4] addresses PUM1 PUF domain R4-TPV (Homo sapiens, UniProt Q14671 828-1176, N971T;H972P;Q975V). A digest of the protocol: as §1
For experiment [5], the target named is PUM1 PUF domain R3-VWG (Homo sapiens, UniProt Q14671 828-1176, C935V;R936W;Q939G). A digest of the protocol: as §1
Experiment [6] has as its target PUM1 PUF domain R8-VFK (Homo sapiens, UniProt Q14671 828-1176, N1122V;Y1123F;Q1126K). A digest of the protocol:
as §1

Experiment [7] addresses PUM1 PUF domain R5-RYE (Homo sapiens, UniProt Q14671 828-1176, C1007R;R1008Y;Q1011E). A digest of the protocol:
as §1

Experiment [8] has as its target T1, PUM1 PUF domain R6-NRS (Homo sapiens, UniProt Q14671 828-1176, Y1044R;Q1047S).
T1 sequence: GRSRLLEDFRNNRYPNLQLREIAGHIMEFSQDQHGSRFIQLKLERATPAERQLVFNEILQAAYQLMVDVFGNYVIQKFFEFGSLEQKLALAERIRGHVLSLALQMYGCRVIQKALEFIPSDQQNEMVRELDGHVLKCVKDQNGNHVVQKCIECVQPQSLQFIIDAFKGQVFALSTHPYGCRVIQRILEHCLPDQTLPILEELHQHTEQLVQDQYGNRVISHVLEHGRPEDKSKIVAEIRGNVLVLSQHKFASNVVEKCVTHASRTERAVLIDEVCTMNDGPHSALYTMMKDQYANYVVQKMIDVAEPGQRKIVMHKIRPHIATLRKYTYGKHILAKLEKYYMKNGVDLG
A digest of the protocol: as §1

For experiment [9], the target named is PUM1 PUF domain R4-RIY (Homo sapiens, UniProt Q14671 828-1176, N971R;H972I;Q975Y). A digest of the protocol: as §1
The target in experiment [10] is PUM1 PUF domain R4-GPY (Homo sapiens, UniProt Q14671 828-1176, N971G;H972P;Q975Y). A digest of the protocol: as §1

Take “GGCUAGAACUAGUGGAUCCCCCGGCGCCCGGCGGCUCGAGCCCGGGUAAGUGUCAAUAGUCUGCAUGCCGCCGGGCGCCAUGCCUGCAGGUCGACUCUAGAAAACAUG”: the binding signal in [1] was 0.08 log2 enrichment (interaction score); in experiment [2], 1.38 log2 enrichment (interaction score); in experiment [3] it was 3.81 log2 enrichment (interaction score).

Turning to “GGCUAGAACUAGUGGAUCCCCCGGCGCCCGGCGGCUCGAGCCCGGGUAAGUGUACAUAGUCUGCAUGCCGCCGGGCGCCAUGCCUGCAGGUCGACUCUAGAAAACAUG”, the binding signal in experiment [4] is 2.89 log2 enrichment (interaction score).

“GGCUAGAACUAGUGGAUCCCCCGGCGCCCGGCGGCUCGAGCCCGGGUAAGUGUAAUUAGUCUGCAUGCCGCCGGGCGCCAUGCCUGCAGGUCGACUCUAGAAAACAUG”: the binding signal in [5] is 2.33 log2 enrichment (interaction score).

Take “GGCUAGAACUAGUGGAUCCCCCGGCGCCCGGCGGCUCGAGCCCGGGUAAGUGUAAGUAGUCUGCAUGCCGCCGGGCGCCAUGCCUGCAGGUCGACUCUAGAAAACAUG”: the binding signal in experiment [5] was 1.81 log2 enrichment (interaction score).

For the sequence “GGCUAGAACUAGUGGAUCCCCCGGCGCCCGGCGGCUCGAGCCCGGGUAAGCGUAAAUAGUCUGCAUGCCGCCGGGCGCCAUGCCUGCAGGUCGACUCUAGAAAACAUG”, the binding signal in experiment [6] was 4.7 log2 enrichment (interaction score).

Regarding “GGCUAGAACUAGUGGAUCCCCCGGCGCCCGGCGGCUCGAGCCCGGGUAAGUGUAUAUAGUCUGCAUGCCGCCGGGCGCCAUGCCUGCAGGUCGACUCUAGAAAACAUG”, the binding signal in experiment [4] was 2.96 log2 enrichment (interaction score).

In the case of “GGCUAGAACUAGUGGAUCCCCCGGCGCCCGGCGGCUCGAGCCCGGGUAAGUGUUAAUAGUCUGCAUGCCGCCGGGCGCCAUGCCUGCAGGUCGACUCUAGAAAACAUG”, the binding signal in [1] is 3.13 log2 enrichment (interaction score); in experiment [7], 4.59 log2 enrichment (interaction score); in experiment [2], 3.5 log2 enrichment (interaction score); in experiment [3], 3.62 log2 enrichment (interaction score).

For “GGCUAGAACUAGUGGAUCCCCCGGCGCCCGGCGGCUCGAGCCCGGGUAAGUGUAAAUAGUCUGCAUGCCGCCGGGCGCCAUGCCUGCAGGUCGACUCUAGAAAACAUG”, the binding signal in [1] was 3.42 log2 enrichment (interaction score); in experiment [4], 2.59 log2 enrichment (interaction score); in [5], 4.18 log2 enrichment (interaction score); in [8], 3.98 log2 enrichment (interaction score); in experiment [3], 2.17 log2 enrichment (interaction score); in [9] it was 7.23 log2 enrichment (interaction score). For the same sequence, the binding signal in [10] was 2.92 log2 enrichment (interaction score).
